From PubChem
Shown are actives, neighbours in structure and some others; about 4.1% of the full set was active somewhere.
hgDAF12 agonist = H. glycines DAF-12 receptor agonists, primary screen, cell-based, luminescence, HEK293, GAL4 fusion, UAS-luciferase; activation, % at 6.8 µM; AID 687014, 2013; hit rate 1.8% among 370,000; Nuclear hormone receptor DAF-12 (Heterodera glycines), GAL4 fusion; HEK293 GAL4-hgDAF12 UAS-luciferase reporter, agonist luminescence; normalized to butyrate control;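 active = activation above a cutoff set at the mean of all screened compounds plus 3 SD, cut at about 10% in these data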
hcDAF12 agonist = H. contortus DAF-12 nuclear receptor activators, primary screen, cell-based, luminescence, HEK293, lit1-tk-luc reporter; HEK293 hcDAF-12 lit1-tk-luc reporter; 0% DMSO, 100% Δ7-dafachronic acid; activation, % at 6.8 µM; hit rate 1.4% among 370,000;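 active = activation above the mean of all tested compounds plus 3 SD, cut at about 5.5% in these data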
DAX1 inh-1 = DAX1 (NR0B1) inhibitors on StAR promoter, primary screen, cell-based, luminescence, SF-1 (NR5A1), full-length DAX-1; HEK293T StAR-luciferase reporter, SF-1/DAX-1 repression relief; inhibition, % at 6.8 µM; hit rate 1.1% among 370,000; AID 652010, 2013;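 active = inhibition above the mean over all tested compounds plus 3 SD, cut at about 3.6% in these data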;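 note: higher inhibition means more luminescence from relief of DAX-1 repression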
ssDAF-12 act = S. stercoralis DAF-12 nuclear receptor activators, primary screen, cell-based, luminescence, HEK293, GRIP1 co-expression, lit1-tk-luc. HEK293 ssDAF-12/GRIP1 lit1-tk-luc reporter; % of 3 µM dafachronic acid response. activation, % at 6.8 µM. hit rate 1% among 370,000;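 active = activation above the mean over all tested compounds plus 3 SD, cut at about 0.9% in these data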
DAX1 inh-2 = DAX1 (NR0B1) inhibitors, primary screen, cell-based, HEK293, Gal4-DAX1, luciferase luminescence. HEK293 Gal4-DAX1 luciferase reporter. inhibition, % at 6.75 µM. hit rate 0.99% among 340,000;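 active = inhibition above the mean over all tested compounds plus 3 SD, cut at about 4.2% in these data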;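 note: inhibition shows as a rise in luminescence from relieved DAX1 repression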
Target sequence (P51843 207-470 limits assumed): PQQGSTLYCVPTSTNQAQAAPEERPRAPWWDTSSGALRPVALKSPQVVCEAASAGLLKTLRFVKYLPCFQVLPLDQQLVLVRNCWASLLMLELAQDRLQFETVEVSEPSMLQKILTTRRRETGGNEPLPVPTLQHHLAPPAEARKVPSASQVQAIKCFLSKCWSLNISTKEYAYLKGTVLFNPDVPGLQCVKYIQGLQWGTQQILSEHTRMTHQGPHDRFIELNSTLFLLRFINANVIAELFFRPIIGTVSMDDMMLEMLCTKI
Each line names hits and unclear results; the compound was inactive in the other large screens.

O=S1(=O)c2ccc(N3CCSCC3)cc2Oc2ccccc2CN1Cc1cn(Cc2cccc(F)c2)nn1	none (no result: DAX1 inh-2)
COC(=O)Cc1[nH]c(=O)[nH]c1C(=O)OC	DAX1 inh-2 4.6
O=C(O)/C=C/c1ccc(O)c(O)c1	none
CCOC(=O)N1CCN(C(=O)C[C@H]2C[C@@]3(C(=O)OC)C(=C[C@H](C(C)(C)C)O[C@@H]3C)N(CCC3=CCCCC3)C2=O)CC1	none (no result: DAX1 inh-2)
COc1ccc2c(c1)OC/C(=C/c1cccs1)C2=O	DAX1 inh-1 4.2
CCOC(=O)N1CCN(C(=O)C[C@@H]2C(=O)N(CCc3ccc(Cl)cc3)/C3=C/CCCCC[C@@]32C(=O)OCC)CC1	none (no result: DAX1 inh-2)
Cc1ccc2nc(-c3ccncc3)[nH]c2c1	hgDAF12 agonist 11
COc1cc(/C=C/CO)ccc1O[C@@H]1O[C@H](CO)[C@@H](O)[C@H](O)[C@H]1O	DAX1 inh-2 4.7
Nc1ccc(Cl)c(-c2nc3ncccc3o2)c1	none
C#CCNC(=O)C[C@@H]1C(=O)N(CCc2ccc(Cl)cc2)/C2=C/CCCCC[C@@]21C(=O)OCC	none (no result: DAX1 inh-2)
COCCCNC(=O)C[C@H]1C[C@@]2(C(=O)OC)C(=C[C@H](C(C)(C)C)O[C@@H]2C)N(Cc2ccco2)C1=O	none (no result: DAX1 inh-2)
O=C(OCC(F)(F)F)c1cccc(COc2ccc3ccccc3c2)c1	hgDAF12 agonist 15, hcDAF12 agonist 6.1, DAX1 inh-1 5.6
O=[N+]([O-])c1ccccc1C=CC=NN=Cc1ccccc1O	DAX1 inh-2 5.5
Cc1ccc(Cl)cc1N1CCN(C(=O)Cc2c(C(=O)O)[nH]c3ccccc23)CC1	ssDAF-12 act 1.2
COc1cccc(/C=N/n2c(SC)nnc2-c2ccccc2)c1OC	none
CC(=O)C1=C(O)C(=O)N(C)C1c1ccccc1[N+](=O)[O-] (stereo unspecified)	ssDAF-12 act 2.0
COC(=O)C[C@@H]1CC[C@H]2[C@H](COc3ccc(NC(=O)C4CCC4)cc3C(=O)N2C)O1	none (no result: DAX1 inh-2)
CC(C)(C)c1ccc(/C=C/C(=O)N2CCCCC2)cc1	hgDAF12 agonist 11, DAX1 inh-1 3.7
O=C(Nc1ccc(Cl)cc1)c1ccc2snnc2c1	hgDAF12 agonist 11, hcDAF12 agonist 6.2
N=c1oc2cc(O)ccc2cc1C(=O)Nc1ccc(F)cc1	none
CC(C)NC(=O)OC[C@H]1O[C@H](C#Cc2ccc(C(C)(C)C)cc2)C=C[C@H]1O	none (no result: DAX1 inh-2)
CC(C)Oc1ccc(C(=O)Nc2ccc(N3CCCCC3)cc2)cc1	none
C=CCN(Cc1ccc(OC)cc1OC)C(C#CCCCC)c1ccccc1 (stereo unspecified)	none (no result: DAX1 inh-1, DAX1 inh-2)
CS(=O)(=O)c1ccc2nc(NC(=O)Nc3ccc(Cl)c(Cl)c3)sc2c1	ssDAF-12 act 1.9
Cc1ccc(SC(=O)c2c([N+](=O)[O-])c(C)nn2C)cc1	DAX1 inh-2 4.5
O=C(CNS(=O)(=O)c1ccc(F)cc1)N1CCN(c2ccccn2)CC1	none (no result: DAX1 inh-2)
c1ccc(-c2c[nH]c3cccc(C4CCCCC4)c23)cc1	none (no result: DAX1 inh-2)
CCOC(=O)[C@]12CCCC3=C1N(CCC3)C(=O)[C@@H](CC(=O)NCc1cccc3ccccc13)C2	none (no result: DAX1 inh-2)
O=C(NNS(=O)(=O)c1ccccc1[N+](=O)[O-])c1cccc(Br)c1	none
c1cnc2nc(-c3ccc4c(c3)OCO4)cn2c1	hgDAF12 agonist 13.2, DAX1 inh-1 4.1
O=[N+]([O-])c1cc(S(=O)(=O)NCc2ccco2)ccc1NN=Cc1ccccn1	none (no result: DAX1 inh-2)
Oc1ccc(/C=N/Nc2nccnc2Cl)cc1	hgDAF12 agonist 11.6
Cc1ccc(S(=O)(=O)N2[C@@H](Cc3ccccc3)CO[C@H]2CC(=O)c2cccs2)cc1	DAX1 inh-1 4.0 (no result: DAX1 inh-2)
O=C(NC1CCCCC1)c1ccc([N+](=O)[O-])o1	none (no result: hgDAF12 agonist, hcDAF12 agonist, DAX1 inh-1, ssDAF-12 act)
Cc1ccc(S(=O)(=O)CC(=O)N(CCCN2CCOCC2)c2nc3c(F)cccc3s2)cc1	DAX1 inh-1 4.1
CCCCNC(=O)c1nc(-c2cccs2)oc1-c1ccc(Cl)cc1	ssDAF-12 act 0.9 (no result: DAX1 inh-2)
CN(C)S(=O)(=O)Oc1ccc(C(=O)Nc2ccc([N+](=O)[O-])cc2)cc1	none
O=C(NCc1c(F)cccc1F)C1C2C=CC3(CN(Cc4ccccc4)C(=O)C13)O2 (stereo unspecified)	none (no result: DAX1 inh-2)
Cc1ccc(NC(=O)Cc2c[nH]c3ccccc23)cc1S(=O)(=O)N1CCCCCC1	hcDAF12 agonist 6.2
COC(=O)C1=C(C)NC(C)=C(C(=O)OC)C1c1ccc2ccccc2n1	none
Cn1c(=O)c(C(=O)NCCc2ccccc2)c(O)c2ccccc21	hcDAF12 agonist 6.3, ssDAF-12 act 1.7
